In PubChem BioAssay (Tox21) one finds Potency and outcome data, which are given here for 10 compounds.

Where “and” joins values, the source holds several entries; their conditions need not be identical. Identical values can stand only once. Inconclusive results are not listed. A structure can be active in one record and inactive in another. Calls of active or inactive are those of the source. Unless noted, the call rests on the fitted dose curve; in most records, active means well fitted curve in the direction sought with a large enough effect in the repeat runs; inconclusive means weak or mixed curves; inactive means no such curve, though single readings can be large; an effect the other way counts as inactive or inconclusive.

The nature of test [1]: qHTS assay to identify small molecule agonists of the vitamin D receptor (VDR) signaling pathway - cell viability counter screen (AID 743224). Further: nearly all actives have a fitted effect of over 50% in size. Further: potency means the concentration at half of the fitted maximal effect. In a few lines: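 Here cell health was gauged by luminescent ATP detection (CellTiter-Glo, 30 min RT) in VDR-bla cells that had been incubated with test compounds for 16 h at 37C and 5% CO2.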
The nature of test [2]: qHTS assay to identify small molecule antagonists of the vitamin D receptor (VDR) signaling pathway - cell viability counter screen (AID 743225). Further: nearly all actives have a fitted effect of over 50% in size. Put shortly: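 VDR-UAS-bla HEK 293T cells were plated and incubated 4 h at 37C, then dosed with compound plus 3 nM (final) 1-alpha,25-dihydroxyvitamin D3 for 16 h. After the 2 h beta-lactamase read, viability in the same wells was read as CellTiter-Glo luminescence after 30 min at room temperature.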
For orientation: qHTS replaces the single test concentration by a dilution series.

Test [3] can be described thus: qHTS assay to identify small molecule agonists of the NFkB signaling pathway (AID 1159509; active means well fitted curve in the direction sought with a large enough effect in the signal ratio in the repeat runs, not every such curve was filed as active; the % refers to the signal ratio; further: series mostly up to about 61 µM). Put shortly: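 After overnight attachment, reporter cells received test compounds, DMSO or positive controls and were incubated 5 hr at 37 C. FRET substrate was then added for 1.5 hr at room temperature before dual-emission fluorescence reading.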
Test [4] can be described thus: qHTS assay to identify small molecule agonists of the NFkB signaling pathway - cell viability counter screen (AID 1159515; calls by dose curve; further: series mostly up to about 61 µM; nearly all actives have a fitted effect of over 55% in size). In a few lines:
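5 hr compound treatment of NFkB-bla ME-180 cells (2,000/well, seeded overnight beforehand), followed by reporter substrate for 1.5 hr. CellTiter-Glo added afterward; luminescence after 30 min RT.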

The nature of test [5]: qHTS assay to identify small molecule agonists of the endoplasmic reticulum stress response signaling pathway - cell viability counter screen (AID 1159517; calls by dose curve;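 further: HeLa cells carrying an ER stress response element beta-lactamase reporter; series mostly up to about 61 µM; nearly all actives have a fitted effect of over 50% in size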). In a few lines:
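Luminescence readout: CellTiter-Glo, 30 min RT, same wells as the ESRE-bla reporter read. HeLa ESRE-bla, 1,500 cells/well, o/n 37 C; cpd 5 hr 37 C/5% CO2.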

Test [6] can be described thus: qHTS assay to identify small molecule antagonists of the retinoid-related orphan receptor gamma (ROR-gamma) signaling pathway - cell viability counter screen (AID 1159520). Further: nearly all actives have a fitted effect of over 50% in size. In a few lines:
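Tet-on ROR gamma CHO cells (1,000/well) were plated 4 hr, given compounds in DMSO for 2 hr at 37 C, then induced with 1 uM final doxycycline for 16 hr. Viability was read as ATP by CellTiter-Glo luminescence after 30 min.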

The target of test [7] is Nuclear receptor ROR-gamma (Homo sapiens) (UniProt P51449). The test can be described thus: qHTS assay to identify small molecule antagonists of the retinoid-related orphan receptor gamma (ROR-gamma) signaling pathway (AID 1159521; further: nearly all actives have a fitted effect of over 50% in size; further: potency means the concentration at half of the fitted maximal effect). In a few lines: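 Tet-on ROR-gamma CHO cells with ROR response element-luciferase reporter; compounds added 2 hr before 1 uM doxycycline induction, then 16 hr at 37 C. Antagonism scored as decreased ONE-Glo luminescence.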

Test [8] can be described thus: qHTS assay to identify small molecule agonists of the AP-1 signaling pathway - cell viability counter screen (AID 1159525; calls by dose curve; further: nearly all actives have a fitted effect of over 55% in size). Put shortly:
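ME-180 AP-1-bla, 2500 cells/well, Opti-MEM + 0.5% dialyzed FBS; overnight 37 °C; cpd 15-pt titration, 5 h 37 °C; CellTiter-Glo 30 min RT; luminescence read; normalised to TOAB and DMSO controls.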

A short description of test [9]: qHTS assay to identify small molecule agonists of the AP-1 signaling pathway (AID 1159526; calls by dose curve).
The target in test [10] is Retinoic acid receptor RXR-alpha (Homo sapiens) (UniProt P19793). The experiment in a line: qHTS assay to identify small molecule agonists of the RXR signaling pathway (AID 1159527; calls by dose curve; further: nearly all actives have a fitted effect of over 35% in size). In a few lines: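 GeneBLAzer RXR-alpha-UAS-bla HEK 293T cells in 2% charcoal-stripped FBS medium were exposed to compounds for 16 hr at 37 C in agonist mode. Beta-lactamase reporter read as 460/530 nm FRET ratio after 2 hr substrate loading.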
Chain of Retinoic acid receptor RXR-alpha (Homo sapiens) (P19793 whole entry, looked up): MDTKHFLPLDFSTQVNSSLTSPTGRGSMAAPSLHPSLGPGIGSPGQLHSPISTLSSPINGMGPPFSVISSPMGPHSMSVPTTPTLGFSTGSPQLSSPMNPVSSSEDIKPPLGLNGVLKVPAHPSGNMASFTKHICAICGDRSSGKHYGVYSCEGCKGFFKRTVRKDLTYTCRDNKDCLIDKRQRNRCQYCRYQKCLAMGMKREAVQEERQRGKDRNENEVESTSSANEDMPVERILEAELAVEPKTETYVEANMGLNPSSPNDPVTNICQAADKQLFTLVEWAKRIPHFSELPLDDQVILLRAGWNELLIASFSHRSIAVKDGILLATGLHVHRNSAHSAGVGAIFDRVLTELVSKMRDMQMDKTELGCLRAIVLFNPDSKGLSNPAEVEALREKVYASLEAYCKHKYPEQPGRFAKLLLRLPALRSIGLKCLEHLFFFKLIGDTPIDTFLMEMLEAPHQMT

A short description of test [11]: qHTS assay to identify small molecule agonists of the RXR signaling pathway - cell viability counter screen (AID 1159529). In a few lines: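 RXR-alpha-UAS-bla HEK 293T cells in medium with 2% charcoal-stripped FBS were pre-incubated 5 hr, then compound-treated 16 hr at 37 C. Viability was read by CellTiter-Glo luminescence in the same wells as the beta-lactamase assay, with tetraoctyl ammonium bromide as positive control.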

Test [12] is described as follows: qHTS assay to identify small molecule antagonists of the retinoid acid receptor (RAR) signaling pathway - cell viability counter screen (AID 1159551). Further: nearly all actives have a fitted effect of over 35% in size. In a few lines:
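Seed C3RL4 cells; next day add compound, then retinol to 1 uM final; incubate 6 h at 37 C; add CellTiter-Glo; read luminescence after 30 min at RT.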

Test [13] can be described thus: qHTS assay to identify small molecule antagonists of the retinoic acid receptor (RAR) signaling pathway (AID 1159552; further: nearly all actives have a fitted effect of over 50% in size). Put shortly:
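Retinol signaling pathway inhibitors screened in C3RL4 RARE-luciferase reporter cells seeded overnight at 37 C, then compounds added with 1 uM (final) retinol as pathway substrate. After 6 hr at 37 C, luciferase luminescence read after 30 min at room temperature.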

A short description of test [14]: qHTS assay to identify small molecule agonists of the retinoic acid receptor (RAR) signaling pathway (AID 1159553). Put shortly: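 Activation of retinol signaling was monitored via a RARE luciferase reporter in C3RL4 cells. After 6 hr compound treatment at 37 C, detection reagent was added for 30 min at room temperature before luminescence reading.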
Test [15] is described as follows: qHTS assay to identify small molecule agonists of the endoplasmic reticulum stress response signaling pathway (AID 1159516; active means well fitted activation curve with a large enough effect in the signal ratio in the repeat runs, not every such curve was filed as active; the % refers to the signal ratio). Put shortly: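 Reporter HeLa cells (ESRE-beta-lactamase) underwent 5 hr compound incubation at 37 C and 5% CO2 in quantitative HTS format. Detection followed 2 hr of FRET substrate loading at room temperature.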

In the case of `Cc1c(N(C)CS(=O)(=O)O)c(=O)n(-c2ccccc2)n1C`, the Potency entry in test [1], in test [5], in test [7], in [9], in test [10] and in test [11] was “inactive” throughout. Moreover, the Potency entry in test [13] and in [14] was “inactive” each time. The outcome in test [2], in [3], in test [4], in test [6], in test [8] and in test [12] was inactive.

Take `CC(=O)CCC(C)C`: the Potency result in test [1], in test [5], in test [7], in test [9], in test [11] and in [13] was “inactive” each time. Moreover, the result in test [2], in [3], in test [4], in test [15], in test [6] and in test [8] was inactive. Also, in [12], the outcome was inactive.

For the compound `Cc1cccc(C)c1O`, the Potency entry in test [1], in test [5], in test [7], in test [9], in test [11] and in test [13] was “inactive” in each case. For the same compound, the call in [2], in [3], in test [4], in test [15], in test [8] and in test [12] was inactive.

Consider `COC(=O)c1ccc(O)cc1`, for which the Potency result in test [1], in [5], in test [9], in [11] and in test [13] was “inactive” in each case. Besides, the outcome in test [2], in test [3], in test [4], in test [15], in [8] and in test [12] was inactive.

Turning to `CCCCCCCCOc1ccc(C(=O)c2ccccc2)c(O)c1`, the Potency result in test [1] is “inactive and 49 µM (active)”. Besides, the result in test [2], in [3], in test [4], in test [6], in test [8] and in test [12] was inactive. The Potency entry in test [5], in test [7], in [9], in [10], in test [11] and in test [13] was “inactive” each time. Besides, the Potency result in test [14] was “inactive”.

With `CCCCCCCCCCCCCC(=O)OC(C)C`, the Potency result in test [1], in [5], in test [7], in test [9], in [10] and in test [11] was “inactive” in each case. Besides, the Potency entry in test [13] and in [14] was “inactive” each time. Moreover, the compound was called inactive in test [2], in test [3], in test [4], in [15], in test [8] and in [12].

In the case of `COC(=O)C1CCC(C(=O)OC)CC1` (configuration not stated), the Potency entry in test [1], in [5], in [7], in test [9], in test [10] and in test [11] was “inactive” each time. Also, the Potency entry in test [13] and in [14] was “inactive” each time. Further, the compound was called inactive in test [2], in [3], in [4], in test [15], in test [6] and in test [8]. Moreover, the result in [12] was inactive.

As to `CCCCCCCCCCCCCCCCCC(=O)OCC(O)CO` (configuration not stated), the Potency result in test [1], in [5], in test [7], in test [9], in test [11] and in test [13] was “inactive” each time. For the same compound, the call in test [2], in test [3], in test [4], in [15], in test [8] and in test [12] was inactive.

Turning to `CCOCCO`, the Potency entry in [1], in test [5], in [7], in [9], in test [10] and in test [11] was “inactive” throughout. The Potency result in test [13] was “inactive”. The result in test [2], in test [3], in [4], in test [15], in test [6] and in test [8] was inactive. The outcome in test [12] was inactive.

Regarding `CC(C)(C)CC(C)(C)c1ccc(O)c(-n2nc3ccccc3n2)c1`, the Potency entry in test [1], in test [5], in test [9], in test [13] and in test [14] was “inactive” throughout. Also, the compound was called inactive in test [2], in [3], in test [4], in test [15], in test [6] and in test [8]. Moreover, the result in [12] was inactive. Besides, the Potency in [7] was 49.2 µM (active) and inactive.
